DT40 TDP1 no CPT: qHTS for Inhibitors of human tyrosyl-DNA phosphodiesterase 1 (TDP1): qHTS in cells in absence of CPT; DT40 Tdp1-/- hTDP1 cells, no CPT, ATP luminescence, 48 h; Potency, µM (top dose mostly 46.2 µM), most hits filed as inhibitors; 420,000 tested, 15% active; AID 686978, 2013; note: nearly all actives have a fitted effect of over 55% in size
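Growth of hTDP1-complemented DT40 Tdp1-knockout cells is measured by ATP luminescence after at least 48 hr compound exposure at 37 °C, with DMSO substituting for the 20 nM CPT used in the parallel screen.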
ATXN2 expr inh: Primary qHTS for Inhibitors of ATXN expression; 360,000 tested, 0.72% active; Potency, µM (doses to about 57 µM), actives largely listed as inhibitors; HEK-293 ATXN2-luciferase reporter, luminescence, 24 h; AID 1745845, 2022; note: nearly all actives have a fitted effect of over 55% in size
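qHTS (up to 57 uM final) was run with 24 h compound exposure of reporter cells at 37 °C. Each well was multiplexed: SteadyGlo luminescence measured ATXN2-luciferase expression after a fluorogenic Gly-Phe-AFC viability readout (25 uM final).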
TGFb SMAD3 inh: qHTS for Inhibitors of TGF-b; HepG2 CAGA-GFP TGF-b/SMAD3 reporter, GFP fluorescence, 18 h; TGF-beta stimulated, 500 pg/mL final; Potency, µM (series often up to 46.1 µM), hits mostly inhibitors; 410,000 tested, 1.2% active; note: nearly all actives have a fitted effect of over 65% in size
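TGF-beta reporter screen: HEPG2 CAGA-GFP, 1% FBS, 500 pg/mL TGF-beta final, 18 h; per-cell GFP summed per well; curves fitted and categorized by class.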
TDP1 cell CPT: qHTS for Inhibitors of human tyrosyl-DNA phosphodiesterase 1 (TDP1): qHTS in cells in presence of CPT; chicken DT40 Tdp1-/-;hTDP1 cells + 20 nM CPT, ATP luminescence, 48 h; Potency, µM (highest dose often 46.2 µM), hits mostly inhibitors; 420,000 tested, 12% active; AID 686979, 2013; note: nearly all actives have a fitted effect of over 55% in size
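Chicken DT40 Tdp1-/- cells complemented with human TDP1, 400 cells/well, exposed to compounds plus 20 nM camptothecin for at least 48 h at 37 C; viability read as ATP content by CellTiter-Glo luminescence.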
HepG2 tox: qHTS for Inhibitors of TGF-b: Cytotox Counterscreen. HepG2 CAGA-GFP viability, ATP luminescence, 18 h. Potency, µM (top dose mostly 46.1 µM), most hits filed as cytotoxic. 410,000 tested, 0.76% active
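CellTiter-Glo luminescence gave cytotoxicity after 18 hours at 37 degrees C. The cells were HepG2 CAGA-GFP in 1% FBS DMEM, stimulated with 500 pg/mL TGF-beta after compound addition. %Activity was normalised to no-cell wells (complete cell-killing) and DMSO (no toxicity), and curves were fitted and classified.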
S2 tox: Viability Counterscreen for Primary qHTS for Inhibitors of ATXN expression; S2 cells (HEK-293 line with an ATXN2-luciferase reporter) viability, CellTiter-Fluor protease fluorescence, 24 h; Potency, µM (doses to about 56.7 µM), hits mostly cytotoxic; AID 651635, 2014; 400,000 tested, 0.49% active; note: nearly all actives have a fitted effect of over 40% in size
Of the large screens only hits and unclear results are named; the others gave an inactive call; ! = repeats disagree. An excerpt weighted towards active compounds, which were near 17% of everything screened. Calls come from the whole dose curve; as a rule, active = well fitted curve in the direction sought with a large enough effect; inconclusive = small, poorly fitted or top-dose-only effect, or another doubt; inactive = no such curve, though single readings can be large; an effect the other way counts as inactive or inconclusive.

Cc1cccc(NC(=O)CN(C)C(=O)c2ccc(N3CCCCCC3)c([N+](=O)[O-])c2)c1C	DT40 TDP1 no CPT 18µM, TDP1 cell CPT 23µM
O=C(CSc1n[nH]c(=O)[nH]c1=O)Nc1ccc(C(=O)O)cc1	S2 tox inconclusive (no result: ATXN2 expr inh)
Cc1ccc(CNC(=O)C2c3ccccc3C(=O)N3CCc4ccccc4C23)o1 (stereo unspecified)	DT40 TDP1 no CPT 23µM, TDP1 cell CPT inconclusive
COc1cc(C2CC(=O)Nc3cc4c(cc32)OCCO4)cc(OC)c1O (stereo unspecified)	DT40 TDP1 no CPT 20.6µM, TGFb SMAD3 inh inconclusive, TDP1 cell CPT inconclusive
C=CCn1c(C)cc(C(=O)COc2ncnc3sccc23)c1C	DT40 TDP1 no CPT 16µM, TDP1 cell CPT inconclusive
O=C(c1sc2ccccc2c1Cl)N1CCN(c2ccccn2)CC1	none
CCCCOCCCNC(=O)C[C@@H]1C[C@@]2(C(=O)OC)CC(C)(C)CC=C2N(Cc2ccccc2)C1=O	DT40 TDP1 no CPT inconclusive, TDP1 cell CPT 21µM (no result: ATXN2 expr inh, TGFb SMAD3 inh, HepG2 tox, S2 tox)
Cc1ccc(CSCCNC(=O)c2ccc(Cl)c(S(=O)(=O)N3CCOCC3)c2)cc1	DT40 TDP1 no CPT 18µM, TGFb SMAD3 inh inconclusive, TDP1 cell CPT inconclusive
CC(=O)Nc1ccc2c(c1)C(C)(C)C(C)N2C (stereo unspecified)	DT40 TDP1 no CPT inconclusive, TDP1 cell CPT 16µM
CC1(C(=O)NCc2ccc(C(F)(F)F)cc2)CCN1Cc1cc2ccccc2o1 (stereo unspecified)	DT40 TDP1 no CPT 18µM, TGFb SMAD3 inh inconclusive, TDP1 cell CPT 21µM, S2 tox inconclusive
CCOc1ccc(N2C(=O)C3C(C2=O)C3(c2ccccc2)c2ccccc2)cc1 (stereo unspecified)	DT40 TDP1 no CPT inconclusive, TGFb SMAD3 inh inconclusive, TDP1 cell CPT 18µM, S2 tox inconclusive
Cc1ccc(N2C(=O)C3C4C=CC(CC4)C3C2=O)c([N+](=O)[O-])c1 (stereo unspecified)	none
CCC(C(=O)NC(=O)NC(C)=O)c1ccccc1 (stereo unspecified)	none (no result: TGFb SMAD3 inh, HepG2 tox)
CCOc1cc(N2CCOCC2)c(OCC)cc1NC(=O)c1ccco1	DT40 TDP1 no CPT 12µM
O=C(NCC(c1cccs1)N1CCOCC1)c1cc(-c2ccc(F)cc2)nc2ccccc12 (stereo unspecified)	DT40 TDP1 no CPT 16µM, TDP1 cell CPT inconclusive
Cc1ccc(-n2nc(C)c(C(=O)NCCCN3CCN(c4ccc(F)cc4)CC3)c2-n2cccc2)cc1	ATXN2 expr inh inconclusive (no result: DT40 TDP1 no CPT, TDP1 cell CPT, S2 tox)
COc1cc(-c2nc3cnccn3c2Nc2ccc(C)cc2)ccc1O	DT40 TDP1 no CPT inconclusive, TDP1 cell CPT inconclusive, S2 tox inconclusive
O=C(c1ccco1)N1CCN(c2ccc([N+](=O)[O-])c(N3CCOCC3)c2)CC1	none
CC(NC(=S)N1CCN(c2ccccc2)CC1)c1ccccc1 (stereo unspecified)	none
c1ccc(CSc2nc3ccccc3[nH]2)cc1	DT40 TDP1 no CPT inconclusive
COc1ccc(S(=O)(=O)N2CCOCC2)cc1C(=O)N(C)Cc1ccccc1F	none (no result: ATXN2 expr inh)
Cc1ccc(C)c(N2CCN(C(=O)c3cc4c(=O)n(Cc5ccccc5)ccc4nc3C)CC2)c1	DT40 TDP1 no CPT 23.1µM, ATXN2 expr inh inconclusive, TGFb SMAD3 inh 10µM, TDP1 cell CPT 16.4µM, S2 tox inconclusive
COc1cc(C2C(C#N)=C(N)Oc3c2ccc2ccccc32)ccc1OCC(=O)Nc1cccc(C)c1 (stereo unspecified)	DT40 TDP1 no CPT 16µM, TDP1 cell CPT inconclusive, S2 tox inconclusive
Cc1cccc(N2CCN(S(=O)(=O)c3csc(C(N)=O)c3)CC2)c1C	DT40 TDP1 no CPT 21µM, TGFb SMAD3 inh inconclusive, TDP1 cell CPT 12µM (no result: ATXN2 expr inh, S2 tox)
CN1CCN(C(=O)CN(C)S(=O)(=O)c2cc(Cl)ccc2Cl)CC1	none
CC(C)(C)NC(=O)N1CCN(c2nc3ccc(Cl)cc3s2)CC1	DT40 TDP1 no CPT 18µM, TDP1 cell CPT 23µM
Cc1cc(C)cc(OCC(=O)N/N=C/c2ccc([N+](=O)[O-])o2)c1	DT40 TDP1 no CPT inconclusive, ATXN2 expr inh inconclusive, TGFb SMAD3 inh inconclusive, S2 tox inconclusive
O=C(NC(Cc1ccc(O)cc1)C(=O)O)c1ccc2c(c1)OCO2 (stereo unspecified)	none
O=C(Nc1cc(SCCO)cc([N+](=O)[O-])c1)c1ccc(Br)o1	DT40 TDP1 no CPT 21µM, TDP1 cell CPT inconclusive
O=C(Nc1ccccc1)N(Cc1cccc(Cl)c1)c1ccccn1	DT40 TDP1 no CPT inconclusive, TDP1 cell CPT 23.1µM
COc1ccc(N2CCN(C(=O)CCC(=O)c3cc(C)sc3C)CC2)cc1	DT40 TDP1 no CPT 16µM, TDP1 cell CPT inconclusive
CCOC(=O)c1c(NC(=O)CSc2cn(CCNC(=O)c3c(F)cccc3F)c3ccccc23)sc2c1CCC2	DT40 TDP1 no CPT inconclusive, TGFb SMAD3 inh inconclusive, TDP1 cell CPT inconclusive, S2 tox inconclusive
Cc1ccc(C)c(Cc2c(C)nc3c(C(=O)N4CCOCC4)cnn3c2C)c1	DT40 TDP1 no CPT 22µM, TDP1 cell CPT 16µM
CCOc1ccc2[nH]c(=O)c(CN(CCO)C(=O)c3ccc(Br)cc3)cc2c1	TDP1 cell CPT inconclusive
CCN(c1ccccc1)S(=O)(=O)c1ccc(Cl)c(NC(=O)c2ccc(=O)[nH]n2)c1	none
CCC(C)Sc1ccc([C@H]2N[C@@](C)(C(=O)OC)[C@H]3C(=O)N(CC)C(=O)[C@@H]23)cc1 (stereo partly specified)	DT40 TDP1 no CPT 18µM, TGFb SMAD3 inh inconclusive, TDP1 cell CPT 16µM
CCC(C)NC(=O)c1ccc2c(c1)N(Cc1ccccc1F)C(=O)c1ccccc1S2=O (stereo unspecified)	none
CC(C)CC(=O)NCc1nc2cccnc2n1Cc1ccccc1	none (no result: ATXN2 expr inh, S2 tox)
CCOC(=O)C1=CCC(c2ccccc2C(F)(F)F)N(S(=O)(=O)c2ccc(C)cc2)C1 (stereo unspecified)	DT40 TDP1 no CPT 23µM, TDP1 cell CPT 23µM
NC(=O)c1ncn([C@@H]2O[C@H](CNCc3ccc(-c4cc(C(F)(F)F)ccc4Cl)o3)[C@@H](O)[C@H]2O)n1	none
COc1ccccc1-c1c(C)nn2c(-c3ccccc3)cc(-c3ccccc3)nc12	none (no result: ATXN2 expr inh, S2 tox)
CCn1c(SCC(=O)NNC(=O)c2ccc(OC)cc2)nnc1C1CC1	none
CC(=O)c1ccc(NS(=O)(=O)c2c(C)nc3scc(C)n3c2=O)cc1	none

Screens from PubChem BioAssay.
